Source: PubChem
In the library only some 6.6% were active in any assay of this set; here they are far more common.
KB-V1 cytotox: kills drug-selected multidrug resistant KB-V1 cells; Potency, µM (top dose mostly 46.1 µM), hits mostly cytotoxic; AID 1347076; KB-V1 MDR cells viability, CellTiter-Glo, 72 h; actives 3.4% (n = 400,000); further: on the % scale 0 is the no-effect control and ±100 the full control effect; nearly all actives have a fitted effect of over 60% in size
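Following 72 h at 37 degrees C with compound, KB-V1 cell viability was read by CellTiter-Glo luminescence, medium being phenol-red-free DMEM plus 10% FBS; concentration-response parameters came from normalized, curve-fitted qHTS data.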
HepG2 tox: counter-screen for TGF-b inhibitors: cytotoxicity in HepG2 cells; HepG2 CAGA-GFP viability, ATP luminescence, 18 h; Potency, µM (series often up to 46.1 µM), inactives show at the highest dose activity change, negative = cytotoxicity, hits mostly cytotoxic; actives 0.76% (n = 410,000); AID 588856
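HepG2 CAGA-GFP cells (1000/well, DMEM with 1% FBS) received compound, then TGF-beta at 500 pg/mL final, and were incubated 18 hours at 37 degrees C. Viability was read by CellTiter-Glo luminescence. Media-only wells were set as complete cell-killing and DMSO as no toxicity.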
HT1080 IDH1KD tx: kills HT-1080 cells with IDH1 knockdown; HT-1080 IDH1 knockdown viability, ATP luminescence, 48 h; actives 2% (n = 360,000); AID 686971; Potency, µM (titrated, usually from 46.1 µM), for inactives: top-dose activity, negative = toxicity, usual class: cytotoxic;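 further: 0% = DMSO wells and -100% = cell-free medium wells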
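% activity derives from luminescence (CellTiter-Glo), normalised to DMSO and no-cell wells. HT-1080-IDH1KD cells, 750/well, had 48 h compound exposure at 37 °C.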
HT1080NT lethal: kills 2HG-producing HT-1080-NT fibrosarcoma cells; HT-1080-NT fibrosarcoma viability, CellTiter-Glo ATP luminescence, 48 h; Potency, µM (doses to about 46.1 µM), inactives show at the highest dose activity, negative = less viability, most hits filed as cytotoxic; actives 1.6% (n = 360,000); AID 686970;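 further: NT is the 2HG producing partner of a matched IDH1 knockdown line; 0% = DMSO-treated cells and -100% = media-only wells without cells; nearly all actives have a fitted effect of over 55% in size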
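HT-1080-NT fibrosarcoma cells (2HG-overproducing), 750 cells/well in RPMI with 5% FBS, dosed after 2 h and incubated 48 h at 37C. CellTiter-Glo luminescence normalized to DMSO and no-cell wells; concentration-response curves fitted and classed.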
KB-3-1 cytotox: kills parental KB-3-1 adenocarcinoma cells. KB-3-1 viability, CellTiter-Glo ATP luminescence, 72 h. Potency, µM (top dose mostly 46.1 µM), hits mostly cytotoxic. actives 1.4% (n = 400,000). AID 1347075; further: on the % scale 0 is the no-effect control and ±100 the full control effect; nearly all actives have a fitted effect of over 60% in size
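Luminescent ATP read-out (CellTiter-Glo) measures survival of drug-naive KB-3-1 cells after 72 h compound exposure at 37 °C. Titration series was screened from lowest to highest concentration, with DMSO vehicle plates as background controls.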
TGFb inhibitor: inhibitors of TGF-b signaling; HepG2 CAGA-GFP TGF-b/SMAD3 reporter, GFP fluorescence, 18 h; TGF-beta stimulated, 500 pg/mL final; Potency, µM (highest dose often 46.1 µM), inactives show top-dose activity, negative = inhibition, most hits filed as inhibitors; actives 1.2% (n = 410,000); AID 588855; further: on the % scale 0 is the no-effect control and ±100 the full control effect; nearly all actives have a fitted effect of over 65% in size
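HEPG2 CAGA-GFP cells (1000/well, DMEM with 1% FBS) were pre-incubated 2 h at 37 degrees C, given compound by pin tool, then stimulated with TGF-beta at 500 pg/mL final for 18 h before per-cell GFP fluorescence imaging.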
* marks the source's active call; other numbers are inactive results; i = inactive; ? = inconclusive; / = no result given; ! = repeats disagree; [ ] = another dose, or the depositor's remark. The call rests on the fitted dose curve; in most records, active means well fitted curve in the direction sought with a large enough effect; inconclusive means small, poorly fitted or top-dose-only effect, or another doubt; inactive means no such curve, though single readings can be large; an effect the other way counts as inactive or inconclusive. Potency means the concentration at half of the fitted maximal effect.

SMILES | KB-V1 cytotox | HepG2 tox | HT1080 IDH1KD tx | HT1080NT lethal | KB-3-1 cytotox | TGFb inhibitor
COc1ccc2oc(=O)cc(CN3CCN(C(=O)c4ccccc4F)CC3)c2c1 | / | -15% | / | / | / | 0%
CCOC(=O)N1CCc2c(sc(NCc3ccc(N(C)C)cc3)c2C(=O)Nc2ccccc2OCC)C1 | ? | -21% | / | / | i | -27%
N#CC1=C(N)NC(SCc2ccc(Cl)cc2)=C(C#N)C12CCCCC2 | i | -16% | 21µM* | ? | ? | ?
CCc1ccn2cc(-c3cc(-c4ccccc4)no3)nc2c1 | ? | 10µM* | ? | ? | ? | ?
CC(C)(C)c1ccc2c(c1)OC(C(=O)N/N=C\c1ccc[nH]1)CO2 (stereo not given) | i | -29% | 3.7µM* | ? | i | -7%
CCN(CC)c1ccc(C=Nc2ccc(C)cc2C)c(O)c1 | i | 3% | -1% | -12% | i | -10%
O=C(COc1ccccc1Cl)Nc1ccc2[nH]c(=O)[nH]c2c1 | 0.52µM* | 21% | 6% | 6% | 1.5µM* | 6%
O=S(=O)(NCC(c1cccs1)S(=O)(=O)c1ccccc1)c1ccccc1 (stereo not given) | / | 10µM* | / | / | / | 7.1µM*
Cc1c(Br)c([N+](=O)[O-])nn1CCCC(=O)N1CCN(c2ccccc2)CC1 | 21µM* | 12% | 0% | 3% | ? | 1%
Cn1c(=O)n(-c2ccc(F)c(Cl)c2)c(=O)c2sc3ccccc3c21 | i | 2% | / | / | i | -1%
CCCCc1c(-c2cccc(OC)c2)ncn1CCc1ccccc1OC | 12µM* | / | 26µM* | 21µM* | ? | /
CCc1cc(=O)n2[nH]c(C)c(-c3ccccc3OC)c2n1 | ? | -6% | -1% | 1% | i | 12%
CC(=O)N1c2ccc(S(=O)(=O)NCCC(=O)Nc3ccc(C)c(Cl)c3)cc2CC1C (stereo not given) | i | -21% | -5% | -2% | i | ?
COc1ccccc1N1CCN(C(c2cccs2)C(C)NC(=O)c2cccs2)CC1 (stereo not given) | 4.1µM* | -3% | 1% | 0% | i | 1%
O=C1CCc2cc([S+](=O)([O-])NC3CCOCC3)ccc2N1 | i | / | / | / | i | /
O=[N+]([O-])c1ccc(Sc2nccn2Cc2ccccc2)c([N+](=O)[O-])c1 | ? | -81% | ? | -1% | i | ?
Nc1nnc(N)c2ccccc12 | i | 6% | 0% | -14% | i | 9%
Cc1nn(-c2ccccc2)c2sc(C(=O)NNC(=O)COc3cccc4ccccc34)cc12 | 18µM* | -15% | 8% | 2% | ? | -24%
CC(=O)N1CCc2cc(Br)cc(S(=O)(=O)NCCc3cccc(C)c3)c21 | / | -23% | / | / | / | ?
COc1ccc(/C=N/NC(=O)c2[nH]c3ccc(Br)cc3c2-c2ccccc2)c(C(=O)O)c1OC | i | -9% | 23µM* | 23µM* | i | -28%
COc1ccc(S(=O)(=O)N(CC(=O)Nc2ccc3c(c2)OCO3)c2ccc(C)cc2)cc1 | i | -25% | / | / | i | 3%
CCN(CC)c1ccc2cc(-c3nc4ccccc4n3C)c(=O)oc2c1 | 0.41µM* | -12% | ? | ? | 0.23µM* | ?
O=C1c2ccccc2S(=O)(=O)c2cc(C(=O)N(c3ccccn3)c3ccccn3)ccc21 | 15µM* | -1% | 1% | 8% | i | -14%
Cc1ccc(NC(=O)c2oc3ccc(Br)cc3c2C)cc1S(=O)(=O)N1CCOCC1 | i | 1% | 17% | 14% | i | -28%
Cc1cccc(N2CCN(C(=S)c3ccc4c(c3)OCO4)CC2)c1 | i | -2% | ? | 0% | 10µM* | -2%
SMILES | KB-V1 cytotox | HepG2 tox | HT1080 IDH1KD tx | HT1080NT lethal | KB-3-1 cytotox | TGFb inhibitor
C=C(C)Cn1c2ccc(NC(=O)CCOCC)cc2c(=O)n1C | i | 0% | 26% | ? | i | 15%
COc1ccccc1-c1sc2cc3c(cc2c1-c1ccc(OCCN2CCCCC2)cc1)OCO3 | ? | 10µM* | ? | ? | ? | ?
COP(=O)(OC)OC(C(=O)c1ccccc1)c1ccccc1 (stereo not given) | i | / | 3% | -5% | i | /
CC1(C)CC(NC(=O)c2cc(S(=O)(=O)N3CCOCC3)ccc2Cl)CC(C)(C)N1 | i | 1% | 2% | -1%[9.24 µM] | i | -6%
Nc1nc(SCc2ccc(Cl)c(Cl)c2)n[nH]1 | i | 1% | -14% | -14% | i | -25%
Cc1cc(NC(=O)CCCn2nc([N+](=O)[O-])cc2C)no1 | i | -20% | 12% | 8% | i | 4%
CCc1nc(N2CCN(C(=O)c3ccco3)CC2)c2oc3ccccc3c2n1 | 21µM* | -20% | ? | ? | i | 1%
CCCN(CCC)CC(O)Cn1cc(/C=C/C(=O)c2ccccc2)c2ccccc21 (stereo not given) | i | 13µM* | 15µM* | ? | ? | ?
CC(C)C(=O)c1cn(CC(=O)N2CCCc3ccccc32)c2ccccc12 | 5.2µM* | 0% | -12% | 6% | i | -9%
Cc1cccc(C#N)c1NC1=CC(=O)CC(C)(C)C1 | i | -3% | -3% | -1% | i | 12%
CC(C)n1c(O)c(N=NC(=O)C2COc3ccccc3O2)c2ccccc21 (stereo not given) | 16µM* | 8% | ? | -24% | i | 3%
Cc1nc(CC(=O)Nc2ccc(C(N)=O)cc2)cs1 | / | 7% | / | / | / | -7%
